Bioassay records (PubChem BioAssay)
In the library only some 2.9% were active in any assay of this set; here they are far more common.
HIF-2a inh: HIF-2a reporter inhibitors, primary screen, luminescence, 786-0 RCC cells; inhibition, % at 18.8 µM; hit rate 0.72% among 360,000; 786-0 RCC cells HIF-2a reporter, luciferase luminescence, overnight;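 active means inhibition of the luminescence signal of 40% or more relative to plate controls, in a single-dose primary screen at 18.75 µM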
CF NFkB inh: inhibitors of PAF-induced NF-kB signaling, primary screen, cell-based, GFP fluorescence, uHTS. KKLEB NF-kB-GFP reporter, GFP fluorescence overnight. hit rate 0.86% among 360,000. inhibition, % at 5 µM. AID 588850, 2011;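 active means at least 50% inhibition at 5 µM, scaled per plate between neutral and stimulator controls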;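 further: PAF is a Pseudomonas aeruginosa culture filtrate used as stimulus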
Shn3 inh set2: reduction of Shn3 3'UTR firefly luciferase signal, primary screen, Schnurri-3 inhibitor project, cell-based, Clone20 osteoblasts, set 2 | Clone20 osteoblast Shn3 3'UTR firefly luciferase, 24 h | inhibition, % at 12.5 µM | hit rate 0.52% among 360,000;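 active means mean inhibition of at least 75% with every replicate also reaching 75%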
Peg3 promoter: Peg3 promoter-driven luciferase inhibitors, primary screen, cell-based, HeLa, luciferase luminescence; HeLa PEG-Prom luciferase reporter, overnight; inhibition, % at 20 µM; hit rate 1.7% among 360,000;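 active means inhibition of at least 50% at 20 µM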
KKLEB cytotox: cytotoxicity in KKLEB CF airway cells, primary screen, cytotoxicity control for CF NF-kB inhibitor project, cell-based, uHTS, fluorescence assay plates | activity change (cytotoxicity), % at 5 µM | KKLEB CF airway cells viability, ATPlite luminescence, overnight; hits give low values; cells stimulated with P. aeruginosa culture filtrate | hit rate 0.36% among 360,000;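 active means corrected activity change at or below -50% at 5 µM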
EBV LMP1 NFkB: EBV LMP1-driven NF-kappaB luciferase reporter inhibitors, primary screen, cell-based, luminescence, single point. LMP1-induced NF-kappaB luciferase reporter cells. inhibition, % at 12.5 µM. hit rate 0.69% among 350,000; in the data active means inhibition above about 41%
Hits are given with their value; 0 = inactive; - = not tested or not shown.

SMILES | HIF-2a inh | CF NFkB inh | Shn3 inh set2 | Peg3 promoter | KKLEB cytotox | EBV LMP1 NFkB
CCOC(=O)c1c(-c2ccccc2)csc1NC(=O)c1ccc(S(=O)(=O)N2CC(C)OC(C)C2)cc1 (centres undefined) | 0 | 0 | 0 | 0 | 0 | 0
O=C1Nc2ccccc2N(O)N1c1cc(-c2ccccc2)[nH]n1 | 0 | 0 | 0 | 0 | 0 | 0
O=C1C=C(c2c(O)ccc3ccccc23)c2ccccc2C1=O | 84 | 88 | 96 | 107 | 0 | 0
Cc1cccnc1C(NC(=O)C1CCN(Cc2cn(C)c3ccccc23)CC1)c1ccc(Cl)cc1 (centres undefined) | 0 | 0 | 0 | 105.3 | 0 | -
COc1ccc(NC(=O)Cc2nnc(SCC(=O)NC3CCCCC3C)n2C)cc1 (centres undefined) | 0 | 0 | 0 | 0 | 0 | 0
CN1CCN(C2Cc3cc(Cl)ccc3Sc3cc(F)ccc32)CC1 (centres undefined) | 0 | 0 | 0 | 91 | 0 | 0
CCOc1ccc(C(=O)C(CN2CCOCC2)c2ccccc2)cc1 (centres undefined) | 0 | 0 | 0 | 82.5 | 0 | 0
c1ccc(C2=NNC(=NC3CC3)SC2)cc1 | 0 | 0 | 0 | 0 | 0 | 48
COC(=O)c1cc(=O)n(Cc2ccc3c(c2)OCO3)c(=Nc2ccccc2)s1 | 0 | 0 | 0 | 0 | 0 | 0
O=C1/C(=C/c2ccccc2Cl)SC(=S)N1CCC(=O)N1CCCCC1CCO (centres undefined) | 0 | 0 | 0 | 55 | 0 | 0
COC(=O)c1ccc(NC(=O)c2cccc(NC(=O)c3ccccc3)c2)cc1 | 0 | 0 | 0 | 0 | 0 | 0
O=S(=O)(c1ccccc1Cl)N1CCC(O)(c2cccnc2)CC1 | 0 | 0 | 0 | 0 | 0 | 0
Cc1ccc(S(=O)(=O)n2ccc3c(OCCOCCNCc4ccc(F)cc4)cccc32)cc1 | 0 | 0 | 0 | 96 | 0 | 0
Cc1ccc(C2Cc3cc(O)c(O)cc3CN2)cc1 (centres undefined) | 0 | 0 | 0 | 0 | 0 | -
CCS(=O)(=O)CCSc1nc2ccccc2o1 | 0 | 0 | 0 | 0 | 0 | 0
CCOC(=O)C1=C(C)NC(C)=C(C(=O)OCC)C1c1cn(-c2ccccc2)nc1-c1ccco1 | 0 | 0 | 0 | 0 | 0 | 76
O=C(Nc1ccc(Cl)cn1)C1CCCN(c2ncnc3c2nc2n3CCCCC2)C1 (centres undefined) | 0 | 0 | 0 | 56 | 0 | 0
COc1cccc(-c2nnc(SC(C(=O)c3c[nH]c4ccccc34)c3ccccc3)n2C)c1 (centres undefined) | 0 | 0 | 0 | 53 | 0 | 0
CCc1ccc(/C=C/C(=O)c2ccc(N3CCOCC3)cc2)cc1 | 0 | 0 | 0 | 0 | 0 | 0
CCN(CC)c1ccc(NC(=O)CCCCCN2C(=O)c3ccccc3C2=O)cc1 | 0 | 0 | 0 | 0 | 0 | 0
C=CCNC(=O)N1C2=NC(C(=O)OC)=C(C(=O)OC)[C@@H]3N(Cc4ccccc4)c4ccccc4[C@]23C[C@H]1C(=O)OC | 0 | 0 | 0 | 0 | 0 | 0
COc1cccc(N2C(=O)CC(N3CCN(CCN=CC4=C(O)CC(C)(C)CC4=O)CC3)C2=O)c1 (centres undefined) | 0 | 0 | 0 | 0 | 0 | 0
O=C1C(=O)N(CCS(=O)(=O)c2ccccc2)c2ccc(Cl)cc21 | 0 | 0 | 0 | 64.0 | 0 | 0
CC(C)Cn1c(N)c(C(=O)CSc2ncn[nH]2)c(=O)n(C)c1=O | 0 | 0 | 0 | 0 | 0 | 0
CCCCCCCCNCCS(=O)(=O)NCc1ccccc1 | 0 | 0 | 0 | 64 | 0 | 0
SMILES | HIF-2a inh | CF NFkB inh | Shn3 inh set2 | Peg3 promoter | KKLEB cytotox | EBV LMP1 NFkB
Cc1cccc(C)c1OCc1cn(CC(=O)c2ccc(O)cc2)nn1 | 0 | 0 | 0 | 0 | 0 | 0
O=[N+]([O-])c1cccnc1Oc1ccc(F)cc1 | 0 | 0 | 0 | 0 | 0 | 0
Cc1cc(C)nc(SCc2ccc(C(=O)N/N=C/c3ccncc3)cc2)n1 | 0 | 0 | 0 | 0 | 0 | 0
CNC(=O)c1cccc(NC(=O)c2cc(-c3ccccc3)nc3c2cnn3C(C)C)c1 | 0 | 0 | 0 | 59 | 0 | 0
C[C@@H]1C[C@H]2[C@@H]3CCC4=CC(=O)C=C[C@]4(C)[C@@]3(F)[C@@H](O)C[C@]2(C)[C@H]1C(=O)CO | 0 | 72 | 0 | 0 | 0 | 0
CC(=O)c1ccc(NS(=O)(=O)c2ccc(C)cc2)cc1 | 0 | 0 | 0 | 0 | 0 | 0
O=C(COC(=O)/C=C/c1cc(Br)ccc1F)Nc1ccc2[nH]c(=O)[nH]c2c1 | 0 | 0 | 0 | 0 | 0 | 0
NC(N)=N/N=C/c1ccc(OCc2ccc(Cl)cc2)cc1 | 0 | 0 | 0 | 110 | 0 | 0
COc1ccc(NC(=O)N(CCN2CCCC2)Cc2cc3cc(OC)c(OC)cc3[nH]c2=O)cc1 | 0 | 0 | 0 | 0 | 0 | 43.7
C=CCN1CCc2cc(O)c(O)cc2C(c2ccccc2)C1 (centres undefined) | 0 | 0 | 0 | 0 | 0 | 77
O=C(CCc1nc(-c2ccccc2)no1)NCC1CCCO1 (centres undefined) | 0 | 0 | 0 | 0 | 0 | 74
O=S(=O)(Nc1ccc(O)c2ccccc12)c1cccs1 | 0 | 86 | 0 | 0 | 0 | 0
CC(Sc1nc(-c2ccc(F)cc2)cs1)C(=O)N1c2ccccc2CC1C (centres undefined) | 0 | 0 | 0 | 0 | 0 | 59
NC(N)=N/N=C/c1ccc(OCc2ccccc2)cc1 | 0 | 0 | 0 | 54 | 0 | 0
Cc1ccc(NC(=O)NCC2CCN(Cc3cccc(Cl)c3)CC2)cc1Cl | 0 | 0 | 0 | 83 | 0 | 0
Cc1cccc(C(C#N)c2nc3ccccc3nc2C(F)(F)F)c1 (centres undefined) | 0 | 0 | 0 | 0 | 0 | 0
C=CCCc1ccc(C#N)c(SCc2c(C(=O)OCC)c3cc(OC(C)=O)c(Br)cc3n2C)n1 | 0 | 0 | 89.4 | 0 | 0 | 0
CC12CCC(C(=O)N/N=C/c3ccc(O)cc3O)(OC1=O)C2(C)C (centres undefined) | 0 | 0 | 89 | 0 | 0 | 0
COc1ccc(N(CC(=O)Nc2nccs2)S(=O)(=O)c2c(C)[nH]c(=O)[nH]c2=O)cc1 | 0 | 0 | 0 | 0 | 0 | 0
CC(=O)Nc1cc(NC(C)=O)cc(C(=O)OCC(=O)Nc2ccc(S(=O)(=O)NC3=NCCCCC3)cc2)c1 | 0 | 0 | 0 | 0 | 0 | 0
CCN1C[C@@H]2[C@@H]3C(=O)N(Cc4ccccc4)C(=O)[C@@H]3[C@](C)(C(=O)OC)N2C1=NC | 0 | 0 | 0 | 0 | 0 | 0
CSCCC(NC(=O)c1cccc(S(=O)(=O)N2CCOCC2)c1)C(=O)Nc1cccc(C)c1 (centres undefined) | 0 | 0 | 0 | 0 | 0 | 0
COc1ccccc1OCCC(=O)OCC(=O)NCc1ccc(F)cc1 | 0 | 0 | 0 | 0 | 0 | 69.1
CCCC(=O)O[C@]1(C(=O)COC(C)=O)CC[C@H]2[C@@H]3C[C@H](F)C4=CC(=O)C=C[C@]4(C)[C@@]3(F)[C@@H](O)C[C@@]21C | 0 | 63 | 0 | 0 | 0 | 0
O=C(Cc1ccc(Cl)cc1Cl)Nc1ccncc1 | 0 | 0 | 0 | 0 | 0 | 0
SMILES | HIF-2a inh | CF NFkB inh | Shn3 inh set2 | Peg3 promoter | KKLEB cytotox | EBV LMP1 NFkB
O=C(Nc1cccc(C(F)(F)F)c1)c1ccc2nc(-c3ccco3)c(-c3ccco3)nc2c1 | 0 | 0 | 0 | 50 | 0 | 0
COc1cc2c(cc1NC(=O)C(Cl)Cl)-c1ccc(NC(=O)C(Cl)Cl)cc1C2 | 0 | 0 | 0 | 95.6 | 0 | 0
CCOC(=O)c1cc(NC(=O)c2ccc(Cl)cc2)c(=O)n2c1oc1ccc(Cl)cc12 | 0 | 0 | 0 | 0 | -58 | 0
Nc1ccc(N(c2ccccc2)c2ccc(N)cc2)cc1 | 0 | 87.0 | 0 | 0 | 0 | 0
CSCCC(NC(=O)OCc1ccccc1)C(=O)NCc1cccnc1 (centres undefined) | 0 | 0 | 0 | 0 | 0 | 0
O=C(CN1C(=O)CCOc2ccccc21)Nc1cccc(S(=O)(=O)N2CCOCC2)c1 | 0 | 0 | 0 | 0 | 0 | 0
